# Sampled rows, rich in hits. Any-hit rate of the full collection: about 11%.
# IMPase inh – IMPase inhibition in cells. P97697. CHO-M1 cells, IP1 accumulation, HTRF TR-FRET ratio. inhibition (IP1 accumulation), % at 46.1 µM. 120,000 tested, under 10 active. AID 901; active means well fitted curve in the direction sought with a large enough effect in the signal ratio, not every such curve was filed as active; inconclusive means small, poorly fitted or top-dose-only effect, or a change in a side signal; inactive means no such curve, though single readings can be large or run the other way; the % refers to the signal ratio;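 further: cells stimulated with carbachol in lithium chloride buffer; plate controls were DMSO basal wells for no effect and reference inhibitor wells for full effect; higher means more IMPase inhibition seen as more IP1 and lower FRET ratio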
# Target sequence (P97697 whole entry, looked up): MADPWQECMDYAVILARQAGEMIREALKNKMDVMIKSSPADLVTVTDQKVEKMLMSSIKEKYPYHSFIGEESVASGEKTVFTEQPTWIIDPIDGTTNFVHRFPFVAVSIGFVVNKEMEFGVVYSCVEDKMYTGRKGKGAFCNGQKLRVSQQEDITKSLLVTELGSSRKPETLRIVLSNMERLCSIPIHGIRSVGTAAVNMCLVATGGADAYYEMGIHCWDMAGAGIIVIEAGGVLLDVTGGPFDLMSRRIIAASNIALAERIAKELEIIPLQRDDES
#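 The IP-One HTRF competitive assay in carbachol-stimulated CHO-M1 cells quantifies cellular IP1. Compounds spanned up to 46 uM final, and activity is expressed as AC50 from concentration-response fits of the ratio and donor data.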
# PNC inhibitor – inhibitors of perinucleolar compartment assembly; PC3M PTB-GFP, PNC prevalence imaging, 16 h; hits give low values; activity change (PNC), negative = inhibition, % at 10 µM; actives 3.1% (n = 140,000); AID 2417;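 active means readout at or below -70, meaning at least 70% loss of cells showing the perinucleolar compartment, a nuclear body marking cancer cells; inconclusive means readout between -30 and a set limit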;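 further: plate controls were DMSO wells for no effect and camptothecin positive control wells for full effect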
#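 Compounds are pinned in duplicate onto adhered PC3M cells stably expressing GFP-tagged PTB and incubated 16 h at 37 C. Cells are then fixed, nuclei stained with Hoechst, and PNC-positive cells counted.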
# ALOX12 inhib – blocks human 12-lipoxygenase activity. Potency, µM (doses to about 57.1 µM), for the others: top-dose activity change, negative = inhibition, actives largely listed as inhibitors. P18054. purified 12-hLO, xylenol orange hydroperoxide absorbance. actives 0.12% (n = 150,000); further: potency means the concentration at half of the fitted maximal effect; nearly all actives have a fitted effect of over 55% in size
#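 Hydroperoxide formation by human 12-lipoxygenase from 40 uM arachidonic acid was followed colorimetrically via ferric-xylenol orange complex, using the 573/405 nm absorbance ratio. Enzyme concentration was 150 nM, with 30 min reaction at room temperature.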
# HPGD block – inhibitors of human 15-hydroxyprostaglandin dehydrogenase (HPGD); actives 4.3% (n = 150,000); AID 894; Potency, µM, inactives show at the top dose activity change, negative = inhibition, most hits filed as inhibitors; purified HPGD, NADH fluorescence kinetic, PGE2 substrate; active means well fitted inhibition curve with a large enough effect, not every such curve was filed as active; inconclusive means small, poorly fitted or top-dose-only effect, or another doubt; inactive means no such curve, though single readings can be large or run the other way; further: potency means the concentration at half of the fitted maximal effect
# Target sequence (P15428 whole entry, looked up): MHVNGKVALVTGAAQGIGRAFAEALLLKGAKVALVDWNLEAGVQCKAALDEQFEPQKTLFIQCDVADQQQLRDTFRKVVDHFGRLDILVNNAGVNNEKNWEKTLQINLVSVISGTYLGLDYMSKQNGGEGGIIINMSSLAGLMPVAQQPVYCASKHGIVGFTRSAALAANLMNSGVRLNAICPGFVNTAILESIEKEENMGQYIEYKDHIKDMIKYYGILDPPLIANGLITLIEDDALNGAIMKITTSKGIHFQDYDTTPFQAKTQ
#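 20 nM HPGD preincubated 15 min at room temperature with compound in 50 mM Tris-HCl pH 8, 0.01% Tween 20. Started with 1 mM NAD+ and 30 uM prostaglandin E2; NADH fluorescence (360/450 nm) read 5 times over 30-s intervals, last minus first.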
# IMPase Li cell – IMPase inhibition in cells with lithium potentiation | actives 0.35% (n = 210,000) | Potency, µM (titrated, usually from 59.4 µM), for inactives: at the top dose activity, negative = IMPase inhibition, actives largely listed as inhibitors | AID 1457 | CHO-M1 cells, IP1 TR-FRET (IP-One), carbachol + lithium;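 further: IP1 builds up when IMPase is blocked and the TR-FRET signal falls; potency means the concentration at half of the fitted maximal effect; plate controls were basal vehicle for no effect and high inhibitor control for full effect; nearly all actives have a fitted effect of over 50% in size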
#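 Concentration–response in CHO-M1 cells, lithium-potentiated; 30 min at 37C. IP1 detected by competitive TR-FRET after 10 min lysis at RT. Hill-fitted AC50.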
# ALDH1A1 block – blocks purified human ALDH1A1 activity. actives 7.3% (n = 220,000). AID 1030. Potency, µM (highest dose often 75.3 µM), inactives show top-dose activity, negative = inhibition, usual class: inhibitors. Purified ALDH1A1, NADH fluorescence, propionaldehyde substrate; active means well fitted inhibition curve with a large enough effect, not every such curve was filed as active; inconclusive means small, poorly fitted or top-dose-only effect, or another doubt; inactive means no such curve, though single readings can be large or run the other way;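 further: potency means the concentration at half of the fitted maximal effect; plate controls were no enzyme wells and a reference inhibitor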
# Numbers without * were called inactive; ? = inconclusive; nt = no result shown; ! = a repeat was not active; [ ] = dose if it differs, or a comment. Unless noted, the call rests on the fitted dose curve; in most records, active means well fitted curve in the direction sought with a large enough effect; inconclusive means small, poorly fitted or top-dose-only effect, or another doubt; inactive means no such curve, though single readings can be large; an effect the other way counts as inactive or inconclusive. Unless noted, on the % scale 0 is the no-effect control and ±100 the full control effect.
SMILES,IMPase inh,PNC inhibitor,ALOX12 inhib,HPGD block,IMPase Li cell,ALDH1A1 block
C=C1C(=O)C=C2CN(C(=O)c3ccccc3)[C@@](Cc3ccc(F)cc3)(C(=O)OC)[C@@H]12,nt,-119*,-5%,16µM*,26%,-1%
CCOc1ccc(C(CC(=O)O)NC(=O)c2ccco2)cc1 (stereo not given),-6,-27,-2%,-17%,3%,-3%
CC(OC(=O)c1oc2ccccc2c1COc1ccccc1)C(=O)NC(N)=O (stereo not given),nt,nt,nt,nt,15%,?
N#Cc1ccc(CN2CCCC3(CCNCC3)C2)cc1,nt,nt,5%,-2%,16%,-5%
COc1ccc(C(C#N)N2CCCCC2)cc1OC (stereo not given),1,10,4%,-10%,-13%[38.3 µM],?
NC(=O)CSCc1c(Cl)cccc1Cl,-4,-4,-2%,2%,-6%[38.3 µM],1%
O=C(Nc1ccon1)c1csc2c1CCCC2,-4,?,2%,?,-4%[38.3 µM],-11%
CC(C)Oc1cccc(C(=O)C2CCCN(Cc3cnn(C(C)C)c3)C2)c1 (stereo not given),nt,nt,nt,nt,18%,10µM*
CC1(C)C(=O)C2(CCCC2)C(=O)OC1c1ccco1 (stereo not given),0,22,3%,-12%,21%[38.3 µM],22µM*
CCOC(=O)/C=C1\NC(C)(C)Cc2cc(OC)c(OC)cc21,-10,33,-10%,-5%,-4%[38.3 µM],-4%
O=Cc1ccc2oc3nc4n(c(=O)c3c(=O)c2c1)CCCS4,-6,3,4%,?,25%[38.3 µM],2.5µM*
S=C(Nc1cccnc1)Nc1cccc2cnccc12,nt,nt,nt,nt,8%,13µM*
CCC(=O)NC(=S)NNC(=O)c1ccc([N+](=O)[O-])cc1,-9,61,7%,-27%,-9%[38.3 µM],20µM*
O=C(N/N=C1/C[C@@H](O)[C@@H](O)[C@@H]2[C@@H]3C(=O)N(Cc4ccccc4)C(=O)[C@H]3CC[C@@H]12)OCc1ccccc1,nt,nt,nt,nt,nt,-2%[13.5 µM]
O=C(CSc1ccc(-c2cccs2)nn1)N1CCCCC1,-10,9,2%,3.5µM*,0%,?
C=CC[C@@](C(C)=O)(C(=O)OC)C(NC(=O)OC(C)(C)C)c1ccccc1 (stereo not given in full),nt,nt,nt,-4%,10%,-1%
COCC(=O)N1CCC[C@@]2(CCN(C(c3ccccc3)c3ccccc3)C2)C1,nt,nt,-6%,-3%,9%,5%
O=C(N/N=C/c1cccs1)c1cc(-c2cccc3ccccc23)n[nH]1,7,13,-3%,25µM*,3%,-1%
O=Cc1cn(CC(=O)N2CCCc3ccccc32)c2ccccc12,0,-100*,1%,-9%,6%,?
Cc1ccc(S(=O)(=O)NCc2ccncc2)c(C)c1C,nt,nt,nt,nt,2%,32µM*
COC(=O)NC(/C(C(=O)OC)=C(\C)NCc1ccccc1)c1cccc(C)c1 (stereo not given),nt,nt,nt,nt,nt,11%[13.5 µM]
CCN(Cc1ccccc1)C(c1ccccn1)c1nnnn1C1CCCCC1 (stereo not given),12,-15,3%,-6%,15%,-1%
C[C@]12C=CC(=O)C=C1CC[C@@H]1[C@H]3C[C@@H](O)[C@](O)(C(=O)CO)[C@@]3(C)C[C@H](O)[C@]12F,-8[20.6 µM],nt,-2%[25.6 µM],-15%,6%,7%[20.9 µM]
CCOC(=O)CNC(=O)O[C@@H]1C(=O)c2cc(Br)ccc2O[C@H]1c1cccc(OC)c1,nt,nt,nt,-5%,2%,-1%

# Compound activity deposited in PubChem by National Center for Advancing Translational Sciences (NCATS).
